Potency data for 36 compounds are collected here from PubChem BioAssay (NCATS).

The source made the active and inactive calls. Where a call stands in place of a potency, no number is given. Calls follow the shape of the dose curve; as a rule, active = well fitted inhibition curve with a large enough effect; inconclusive = small, poorly fitted or top-dose-only effect; inactive = no such curve, though single readings can be large or run the other way.

The nature of the experiment: qHTS assay for measurement of the activity of small molecule inhibitors on Zika virus induced Caspase-3 activity in human astrocytoma cells (AID 1224859). Conditions: SNB-19 ZIKV-induced caspase-3/7, luminescence, 6 h; series mostly up to 45.7 µM. A digest of the protocol: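 Human SNB-19 astrocytoma cells in RPMI 1640 with 10% FBS receive compound one hour ahead of Zika virus at 2 FFU/cell. After 6 h infection, caspase-3/7 activity is detected by Caspase-Glo luminescence.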
On to `C[C@@H]1C[C@H]2[C@@H]3CCC4=CC(=O)C=C[C@]4(C)[C@@]3(F)[C@@H](O)C[C@]2(C)[C@@]1(O)C(=O)CO`, for which the Potency result was “inactive”. Turning to `N#Cc1c(N(CC(=O)O)CC(=O)O)sc(C(=O)O)c1CC(=O)O`, the Potency entry is “inactive”. For the compound `CCCCCCCCCCCCCC(=O)N[C@H](CO)[C@H](O)c1ccc([N+](=O)[O-])cc1`, the Potency entry was “inactive”. On to `C=C1c2cccc(O)c2C(O)=C2C(=O)[C@@]3(O)C(O)=C(C(N)=O)C(=O)[C@@H](N(C)C)[C@@H]3[C@@H](O)[C@H]12`, for which the Potency entry was “inactive”. For `CCC(=C(CC)c1ccc(O)cc1)c1ccc(O)cc1`, the Potency result is “inactive”.

For `CN1C(=O)C[C@H](C(=O)N[C@@H](Cc2cnc[nH]2)C(=O)N2CCC[C@@H]2C(N)=O)NC1=O`, the Potency entry was “inactive”. As to `CC1(C)[C@H]2CC[C@]3(C)[C@@H](C(=O)C=C4[C@@H]5C[C@@](C)(C(=O)O)CC[C@]5(C)CC[C@]43C)[C@@]2(C)CC[C@@H]1O`, the Potency entry was “inactive”.

Take `CN1CCc2c(n(Cc3ccc(C(=O)NO)cc3)c3ccccc23)C1`: the Potency entry is “inactive”. In the case of `Cc1[nH]c(C=C2C(=O)Nc3ccc(S(=O)(=O)N(C)c4cccc(Cl)c4)cc32)c(C)c1C(=O)N1CCN(C)CC1` it was “inactive”; in that of `CCC(C)SSc1ncc[nH]1` (stereo unspecified), “inactive”.

Regarding `O=C(O)C1=CC(O)C(O)[C@H](O)C1` (stereo partly specified), the Potency entry was “inactive”. In the case of `CC(=O)OCC(=O)[C@@]12OC(C)(C)O[C@H]1C[C@H]1[C@@H]3C[C@H](F)C4=CC(=O)C=C[C@]4(C)[C@@]3(F)[C@@H](O)C[C@@]12C`, the Potency result was “inactive”. In the case of `CN(C)c1ccc(-c2nc3ncc(Cl)c(N4CCN(CC(=O)Nc5nccs5)CC4)c3[nH]2)cc1`, the Potency result was “inactive”. For `CCCCC(F)(F)[C@@]1(O)CC[C@H]2[C@H](CC(=O)[C@@H]2CCCCCCC(=O)O)O1`, the Potency entry was “inactive”. For the compound `CC(C)CN(C[C@H](O)[C@H](Cc1ccccc1)NC(=O)O[C@H]1CCOC1)S(=O)(=O)c1ccc(N)cc1`, the Potency result was “inactive”. As for `COc1cc(Cl)cn2c(-c3cccc(NC4CNC4)n3)cnc12`, the Potency result is “inactive”. On to `Cc1cc2nc3c(=O)[nH]c(=O)nc-3n(CC(O)C(O)C(O)CO)c2cc1C` (stereo unspecified), for which the Potency result is “inactive”. In the case of `CN1CCN(c2ncc(-c3cc(Cl)cc(Cl)c3Cl)c(N)n2)CC1` it was “inactive”; in that of `CC(NCCc1ccc(O)cc1)C(O)c1ccc(O)cc1` (stereo unspecified), “inactive”; in that of `NC(=O)c1ncn([C@@H]2O[C@H](CO)[C@@H](O)[C@@H]2O)n1`, “inactive”. Regarding `CCCC1OC2C[C@@H]3[C@H]4CCC5=CC(=O)C=C[C@]5(C)[C@H]4C(O)C[C@]3(C)[C@]2(C(=O)CO)O1` (stereo partly specified), the Potency entry is “inactive”.

On to `Nc1ncnc2c1ncn2[C@@H]1O[C@H](CO)[C@@H](O)[C@@H]1O`, for which the Potency entry is “inactive”. In the case of `COc1ccc(-c2nc3ccc(C4=NNC(=O)CC4C)cc3[nH]2)cc1` (stereo unspecified) it was “inactive”; in that of `C#CCN(C)CC1=Cc2ccccc2Oc2ccccc21`, “inactive”; in that of `O=C(c1ccc(C(=O)N2CCC(N3CCCC3)CC2)c(Nc2ccccc2)c1)N1CCC(N2CCCC2)CC1`, “inactive”. In the case of `NS(=O)(=O)c1cc(Cl)c(Cl)c(S(N)(=O)=O)c1` it was “inactive”; in that of `Cc1nn(Cc2ccccc2Cl)c(C)c1CN(C)CC(O)COc1ccc(Cl)cc1` (stereo unspecified), “inactive”. In the case of `CC(C)c1onc(-c2c(Cl)cccc2Cl)c1COc1ccc(C=Cc2cccc(C(=O)O)c2)c(Cl)c1` it was “inactive”.

In the case of `CC1(C)C(N(O)C(=O)Nc2ccc(Cl)cc2)N(c2ccc(Cl)cc2)C(=O)N1CC(=O)NN=CC=Cc1ccc([N+](=O)[O-])o1` (stereo unspecified), the Potency entry is “inactive”. Take `COc1cc2nccc(Oc3ccc(NC(=O)Nc4cc(C)on4)c(Cl)c3)c2cc1OC`: the Potency entry is “inactive”. Under `Nc1ccc(-c2ccc3ncc4ccc(=O)n(-c5cccc(C(F)(F)F)c5)c4c3c2)cn1` stands “inactive”; under `COc1c(C)c2c(c(O)c1CC=C(C)CCC(=O)O)C(=O)OC2`, “inactive”; under `CNC1[C@H](O)C(O[C@@H]2C(O)C(O[C@H]3O[C@H]([C@@H](C)NC)CC[C@H]3N)[C@@H](N)C[C@H]2N)OC[C@]1(C)O` (stereo partly specified), “inactive”. Consider `CC(C)=CCCC(C)=CCCC(C)=CCCC(C)=CCCC(C)=CCCC(C)=CCCC(C)=CCCC(C)=CCCC(C)=CCO`, for which the Potency entry is “inactive”. In the case of `COc1cc([C@@H]2c3cc4c(cc3[C@@H](O[C@@H]3O[C@@H]5CO[C@@H](C)O[C@@H]5[C@H](O)[C@@H]3O)[C@H]3COC(=O)[C@H]23)OCO4)cc(OC)c1O`, the Potency entry was “inactive”.

As for `C[C@H]1[C@H](O)O[C@@H]2O[C@@]3(C)CC[C@@H]4[C@H](C)CC[C@@H]1[C@@]24OO3`, the Potency result was “inactive”.
